Results as given in PubChem BioAssay AID1159580 (chemical genetic matrix, 2015).
Where “and” joins values, the source holds several entries; their conditions need not be identical. Equal values may be shown once. The campaign covered roughly 5,500 compounds. About 2,000 (36%) were called active. About 18% were inconclusive and are not listed. Rule as the data show it: active = normalized growth mostly below about 0.91 (no sharp cut-off); inconclusive = no clear call, values can overlap the other calls; inactive = mostly above about 0.92. Some of the results follow.

Assay: chemical genetic growth profiling, strain panel (AID 1159580);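 also: tested at 20 µM; growth read once vehicle control cultures reached saturation at 30 °C; 1 = growth at the plate median or of vehicle wells; lower values mean less growth of the strain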
Settings: S. cerevisiae deletion strains, growth OD
[1] = locus YDL101C, strain DUN1, hits give low values
[2] = locus YHR030C, strain SLT2, hits give low values
[3] = locus YHR079C, strain IRE1, hits give low values
[4] = locus YJL095W, strain BCK1, hits give low values
[5] = locus YJR066W, strain TOR1, hits give low values
[6] = locus YLR113W, strain HOG1, hits give low values
[7] = locus YNL183C, strain NPR1, hits give low values
[8] = locus YOR061W, strain CKA2, hits give low values
[9] = locus YOR231W, strain MKK1, hits give low values
[10] = locus YPL256C, strain CLN2, hits give low values

Measured: normalized growth

COc1cc(OC)c(-c2c(OC)cc(OC)cc2OC)c(OC)c1
inactive: locus YBR021W, strain FUR4, hits give low values 1.05 | locus YBR229C, strain ROT2, hits give low values 1.01 | locus YCL029C, strain bik1, hits give low values 0.997 | locus YDL035C, strain GPR1, hits give low values 1.02 | locus YDL074C, strain BRE1, hits give low values 1.06 | [1] 1.03 | locus YDL185W, strain tfp1, hits give low values 1.03 | locus YDL192W, strain arf1, hits give low values 1.04 | locus YDR101C, strain arx1, hits give low values 1.02 | locus YDR162C, strain NBP2, hits give low values 1.04 | locus YDR318W, strain mcm21, hits give low values 1.03 | locus YDR388W, hits give low values 1.01 | locus YDR502C, strain sam2, hits give low values 1.05 | locus YEL061C, strain CIN8, hits give low values 1.01 | locus YER110C, hits give low values 1.02 | locus YER155C, strain BEM2, hits give low values 1.01 | locus YER167W, strain BCK2, hits give low values 1.01 | locus YGL078C, strain dbp3, hits give low values 1.05 | locus YGL086W, strain mad1, hits give low values 1.04 | locus YGL248W, strain PDE1, hits give low values 1.03 | locus YGR078C, strain PAC10, hits give low values 1.06 | locus YGR135W, strain pre9, hits give low values 1.07 | locus YGR252W, strain gcn5, hits give low values 1.05 | [2] 0.998 | locus YHR079C, strain IRE1 (second series), hits give low values 1.02 | [3] 0.998 | locus YHR094C, strain hxt1, hits give low values 1.03 | locus YHR129C, strain ARP1, hits give low values 1.01 | locus YHR200W, strain rpn10, hits give low values 1.03 | locus YIL066C, strain RNR3, hits give low values 1.02 | locus YIL073C, strain SPO22, hits give low values 1.1 | locus YIL125W, strain kgd1, hits give low values 1.01 | locus YIR030C, strain dcg1, hits give low values 1.02 | [4] 1.09 and 0.999 | locus YJL134W, strain LCB3, hits give low values 1.01 | locus YJL168C, strain set2, hits give low values 1.02 | locus YJL187C, strain SWE1 (second series), hits give low values 1.06 | [5] 0.953 | locus YJR075W, strain HOC1, hits give low values 1.04 | locus YKL009W, strain mrt4, hits give low values 1.06 | locus YKL068W, hits give low values 0.993 | locus YKL085W, strain MDH1 (second series), hits give low values 1.01 | locus YKL085W, strain MDH1, hits give low values 1.01 | locus YKL190W, strain CNB1, hits give low values 1.02 | locus YKR001C, strain vps1, hits give low values 1.05 | locus YLR039C, strain RIC1, hits give low values 1.07 | locus YLR058C, strain SHM2, hits give low values 1.04 | locus YLR102C, strain apc9, hits give low values 1.01 | [6] 1 | locus YLR262C, strain YPT6, hits give low values 1.09 | locus YLR268W, strain sec22, hits give low values 1.02 | locus YLR371W, strain rom2, hits give low values 1.02 | locus YLR418C, strain cdc73, hits give low values 1.13 | locus YML016C, strain PPZ1, hits give low values 1.02 | locus YML032C, strain rad52, hits give low values 1.04 | locus YML124C, strain tub3, hits give low values 1.02 | locus YMR078C, strain ctf18, hits give low values 1.02 | locus YMR223W, strain ubp8, hits give low values 1.04 | locus YMR307W, strain GAS1, hits give low values 1.07 | locus YNL067W, strain RPL9B, hits give low values 1.05 | [7] 0.948 | locus YNL233W, strain BNI4, hits give low values 1.07 | locus YNL250W, strain rad50, hits give low values 1.06 | locus YNL271C, strain bni1, hits give low values 1.02 | locus YNL298W, strain CLA4, hits give low values 1.03 | locus YNL307C, strain MCK1, hits give low values 1.03 | locus YNR052C, strain pop2, hits give low values 1.04 | locus YOL006C, strain TOP1, hits give low values 1.15 | locus YOL012C, strain htz1 0.971 | locus YOL147C, strain pex11, hits give low values 1.03 | [8] 1.02 | locus YOR069W, strain VPS5, hits give low values 1.01 | locus YOR136W, strain idh2, hits give low values 1.03 | locus YOR144C, strain elg1, hits give low values 1.02 | locus YOR184W, strain ser1, hits give low values 1.04 | [9] 0.976 | locus YOR316C, strain cot1, hits give low values 1.03 | [10] 0.997 | locus YPR119W, strain clb2, hits give low values 1.01 | locus YPR141C, strain kar3, hits give low values 1.02 | locus YPR163C, strain tif3, hits give low values 1.03 | locus YPR167C, strain met16, hits give low values 1.03 | strain wtn01, hits give low values 1.03

COc1cc(OC)cc(/C(N)=N\O)c1
active: [6] 0.847
inactive: locus YAR019C, strain CDC15, hits give low values 0.981 | locus YBL105C, strain PKC1, hits give low values 0.99 | locus YBR135W, strain CKS1, hits give low values 0.986 | locus YBR136W, strain MEC1, hits give low values 0.975 | locus YBR160W, strain CDC28, hits give low values 0.993 | locus YDL017W, strain CDC7, hits give low values 0.989 | locus YDL028C, strain MPS1, hits give low values 0.982 | [1] 0.992 | locus YDL108W, strain KIN28, hits give low values 0.982 | locus YDL132W, strain cdc53, hits give low values 0.997 | locus YDL214C, strain PRR2, hits give low values 0.956 | locus YDR052C, strain DBF4, hits give low values 0.991 | locus YDR054C, strain cdc34, hits give low values 0.992 | locus YDR226W, strain ADK1, hits give low values 0.994 | locus YDR477W, strain SNF1, hits give low values 0.958 | locus YER123W, strain YCK3, hits give low values 0.927 | locus YER133W, strain GLC7, hits give low values 0.971 | locus YFL009W, strain cdc4, hits give low values 0.991 | locus YFL029C, strain CAK1, hits give low values 0.975 | locus YFR003C, strain YPI1, hits give low values 0.99 | locus YFR019W, strain FAB1, hits give low values 0.961 | locus YFR028C, strain CDC14, hits give low values 0.994 | locus YGR040W, strain KSS1, hits give low values 0.959 | locus YGR052W, strain FMP48, hits give low values 1.02 | locus YGR092W, strain DBF2, hits give low values 0.943 | [2] 0.874 | [3] 0.909 | locus YHR082C, strain KSP1, hits give low values 0.994 | locus YHR205W, strain SCH9, hits give low values 0.891 | locus YIL147C, strain SLN1, hits give low values 0.963 | [4] 0.875 | locus YJL128C, strain PBS2, hits give low values 0.967 | locus YJL157C, strain FAR1, hits give low values 0.983 | locus YJR016C, strain ILV3, hits give low values 0.997 | locus YJR066W, strain TOR1 (second series), hits give low values 0.929 | [5] 0.966 | locus YKL048C, strain ELM1, hits give low values 0.962 | locus YKL067W, strain YNK1, hits give low values 0.961 | locus YKL101W, strain HSL1, hits give low values 0.925 | locus YKL193C, strain SDS22, hits give low values 0.992 | locus YKL203C, strain TOR2, hits give low values 1.01 | locus YLR133W, strain CKI1, hits give low values 0.958 | locus YLR403W, strain SFP1, hits give low values 0.937 | locus YML070W, strain DAK1, hits give low values 0.943 | locus YMR001C, strain CDC5, hits give low values 0.991 | locus YMR205C, strain PFK2 (second series), hits give low values 0.963 | locus YMR277W, strain FCP1, hits give low values 0.997 | locus YNL006W, strain LST8, hits give low values 0.993 | locus YNL020C, strain ARK1, hits give low values 0.959 | locus YNL161W, strain CBK1, hits give low values 0.988 | [7] 0.95 | locus YNL207W, strain RIO2, hits give low values 0.988 | locus YNL222W, strain SSU72, hits give low values 0.991 | locus YNL307C, strain MCK1 (second series), hits give low values 0.951 | locus YOL078W, strain AVO1, hits give low values 0.991 | locus YOL136C, strain PFK27, hits give low values 0.955 | [8] 0.925 | locus YOR119C, strain RIO1, hits give low values 0.983 | [9] 0.904 | locus YOR329C, strain SCD5, hits give low values 0.987 | locus YPL031C, strain PHO85, hits give low values 0.958 | locus YPL153C, strain RAD53, hits give low values 0.943 | locus YPL204W, strain HRR25, hits give low values 0.973 | locus YPL209C, strain IPL1, hits give low values 0.988 | [10] 0.891 | locus YPR025C, strain CCL1, hits give low values 0.986 | locus YPR106W, strain ISR1, hits give low values 0.988 | locus YPR111W, strain DBF20, hits give low values 0.986 | strain NNK1, hits give low values 0.992 | strain TSCII, hits give low values 0.996
